Compounds with a hit are over-represented: about 2.8% of the library has one in this group of screens.
KDM5B inhibitor – Primary screen for KDM5B Histone Demethylases FDH-coupled qHTS | Lysine-specific demethylase 5B (Homo sapiens), Q9UGL1 | KDM5B demethylase, FDH-coupled NADH fluorescence (FDH is formaldehyde dehydrogenase) | Potency, µM (doses to about 57.7 µM), actives largely listed as inhibitors | actives 2.6% (n = 220,000) | AID 1347165, 2019; active means well fitted inhibition curve with a large enough effect; inconclusive means small, poorly fitted or top-dose-only effect; inactive means no such curve, though single readings can be large or run the other way; further: potency means the concentration at half of the fitted maximal effect; 0% is about no effect; nearly all actives have a fitted effect of over 70% in size
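KDM5BΔAP (200 nM final) in 50 mM HEPES pH 7.5, 0.01% Tween-20 was preincubated 10 min at RT with compound over a concentration range. Substrate mix (H3K4me3 12.5 µM, α-KG 25 µM, Fe²⁺, ascorbate, NAD⁺, FDH) was added, and NADH fluorescence change over 30 min gave dose-response curves.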
IP6K1 inh – Primary qHTS assay for small molecule inhibitors of Inositol hexaphosphate kinase 1 (IP6K1) | Inositol hexakisphosphate kinase 1 (Homo sapiens), Q92551 | IP6K1 kinase, ADP-Glo luminescence, 2 h; stronger effect = lower value | activity change, % (series mostly up to about 58 µM) | actives 0.81% (n = 140,000); in the data active means activity change below about -25%; further: on the % scale 0 is the no-effect control and ±100 the full control effect
Target sequence (Q92551 whole entry, looked up): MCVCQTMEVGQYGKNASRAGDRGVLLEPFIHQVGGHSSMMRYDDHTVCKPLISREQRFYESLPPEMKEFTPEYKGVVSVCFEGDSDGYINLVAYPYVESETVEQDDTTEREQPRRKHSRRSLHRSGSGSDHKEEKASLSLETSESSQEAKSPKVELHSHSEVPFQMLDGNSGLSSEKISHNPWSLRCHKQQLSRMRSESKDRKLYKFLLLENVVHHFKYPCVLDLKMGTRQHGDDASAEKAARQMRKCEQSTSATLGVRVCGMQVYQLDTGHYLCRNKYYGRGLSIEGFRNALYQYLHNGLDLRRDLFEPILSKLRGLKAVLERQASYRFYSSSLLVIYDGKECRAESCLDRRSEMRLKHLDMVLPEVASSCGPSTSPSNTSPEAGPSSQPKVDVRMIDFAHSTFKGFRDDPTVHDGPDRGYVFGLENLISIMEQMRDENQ
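ADP-Glo luminescence measures ADP made by human IP6K1 during a 2 h RT reaction with ATP/IP6 (mix at 1.3 mM/130 uM); top library doses 57.5 and 19.1 uM final.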
An asterisk follows results filed as active; i = inactive; ? = inconclusive; . = no result shown.

SMILES	KDM5B inhibitor	IP6K1 inh
O=C(NCc1nnc2c(-c3nc(C4CC4)no3)cccn12)c1cc(F)ccc1Cl	28µM*	-7
CC(C)CNC(=O)c1cn2cc(-c3ccc(C(F)(F)F)cc3)sc2n1	.	-4
CSc1ccccc1NC(=O)CN(C)C(C)C(=O)Nc1ccc(SC(F)F)cc1 (stereo not drawn)	i	.
CC(C)NC(=O)NC(=O)CSc1nnc(-c2ccccc2)c(-c2ccccc2)n1	i	.
N#Cc1cccc(-c2cn3c(n2)N(C(=O)c2ccccn2)CCC3)c1	18µM*	7
COCc1ccc2c(c1)c(OC(C)(C)C(=O)NCC[S+](C)(=O)[O-])nn2Cc1cccnc1	i	4
CN1CCC(Cn2ccc3c(N4CCOCC4)nc(-c4cccc(N[S+](C)(=O)[O-])c4)cc32)CC1	i	7
Cc1ccccc1-c1nccc2c(=O)cc(-c3cccnc3)oc12	40µM*	-23
Cc1ccc2c(CSc3ncn[nH]3)cc(=O)oc2c1C	i	.
O=C(NC1CCCCC1)C1CCCN(CCCc2nc3ccccc3o2)C1 (stereo not drawn)	i	.
Cc1cccc(CNC(=O)c2ccc(-c3nnc4ccc(NC(=O)C5CCC5)cn34)cc2)c1	28µM*	-5
CCNC(=O)c1ccc2c(c1)C1(CCN(CC3CC3)C1)CN2Cc1ccccc1 (stereo not drawn)	35µM*	11
COc1ccc(Cl)cc1-c1ccc2c(c1)C(=O)N1CCN(C(=O)CC(C)(C)C)C[C@@H]1C(=O)N2	i	5
Cn1nc(C(=O)OCC(=O)NCc2ccccc2)c2ccccc2c1=O	i	.
Cc1ccc(-c2cc(C(=O)NCc3c(C)cc(C)[nH]c3=O)c3c(c2)N(C(C)C)CCO3)cc1	25µM*	3
Cc1cc(N/N=C/c2ccc(Cl)c([N+](=O)[O-])c2)nc2ccccc12	i	.
COc1ccc(Cc2nc3nccc(-c4ccccc4)n3n2)cc1	i	-11
COc1nccnc1NC1CCN(C(=O)COc2ccc(C)cc2)CC1	28µM*	2
Oc1ccccc1CN1CCOC[C@H]1c1ncc(-c2cccc(Cl)c2)[nH]1	i	-9
Cn1ncc2c(C(=O)NCc3ccc(Cl)cc3)cc(-c3ccsc3)nc21	.	-5
CCCS(=O)(=O)Nc1ccc2n(c1=O)C[C@H]1C[C@@H]2CN(C(=O)c2ccc(-c3ccccc3)cc2)C1	20µM*	-10
COc1ccc(CC(=O)NC2CCN(c3nnc4cccc(C)n34)CC2)cc1	28µM*	18
CC(C)n1nc(OC(C)(C)C(=O)NC2CC2)c2cc(CN3CCOCC3)ccc21	32µM*	2
O=C(NCCCN1CCCC1=O)c1ccc(-c2ncc3cnc(-c4ccccc4)cn23)cc1	32µM*	-12
COc1cccc(-c2nc(CN(C)CC(=O)Nc3ccc(Br)cc3C)cs2)c1	i	.
SMILES	KDM5B inhibitor	IP6K1 inh
CC(c1ccccc1)N(C)C(=O)CCCc1c[nH]c2ccccc12 (stereo not drawn)	i	.
COCCNC(=O)c1ccc(OC2CCN(CC3CCOC3)CC2)c(Cl)c1 (stereo not drawn)	i	-4
O=C(NCCc1ccc(Cl)cc1)c1cc(-c2cnccc2Cl)c2cccn2n1	i	12
CC(C)NC(=O)c1ccccc1OCC1CCCN(Cc2ccc(Br)o2)C1 (stereo not drawn)	i	-4
CCOc1ccc(NC(=O)Nc2c(N3CCCCC3)c(-c3cccc(F)c3)nn2C)cc1	.	7
Cc1cn2nc(C(=O)N3CCCC3)cc2c(N2CCSCC2)n1	28µM*	-8
COc1ccc(C2Cn3nnc(-c4noc(-c5ccsc5)n4)c3CO2)cc1 (stereo not drawn)	i	13
CC(C)(C)C(=O)N1CCN(c2nc3ncccc3o2)CC1	?	-10
COCC(=O)Nc1ccc(-c2ccc(OC)nn2)cc1	.	-4
N#Cc1cccc(-c2cn3c(n2)N(C(=O)c2ccncc2)CCC3)c1	20µM*	0
O=C(Cc1c[nH]c2ncc(-c3ccncc3)cc12)NCc1cccnc1	i	-17
COc1cc(OC)cc(C(=O)N[C@@H]2CN(C)C[C@H]2CN(C)C)c1	?	-6
COc1ccccc1CC(=O)NCc1nnc2ccc(-c3ccc(C)c(C)c3)nn12	32µM*	1
O=C(O)CSCC(=O)N[C@H]1CO[C@H]2[C@@H]1OC[C@@H]2Nc1nccc(-c2cccc(F)c2)n1	25µM*	3
CCOc1ccccc1NC(=O)N1CC(N(CC)C2CCOCC2)C1	.	-5
Cc1cc(NC(=O)NCC(c2ccc(C)o2)N2CCOCC2)no1 (stereo not drawn)	i	.
COc1ccc(NC(=O)COC(=O)c2ccc(C)s2)cc1OC	i	.
COc1ccc([C@@H]2CN(c3ncccc3C#N)C[C@H]2NC(C)=O)cc1	28µM*	4
O=c1ncn(Cc2ccccc2)c2ccc(-c3ccsc3)nc12	35µM*	2
Cn1cccc1CN1CCC(Oc2ccccc2-c2nc(-c3ccncc3)no2)C1 (stereo not drawn)	.	-12
CCC1CCc2c(sc(NC(=O)COCC(=O)O)c2C(=O)NCc2ccccc2)C1 (stereo not drawn)	i	.
COc1ccc(CNC(=O)C[C@@H]2C[C@@H](C(C)C)[C@H](CNC(C)=O)C=C2C)cc1	35µM*	-7
Cc1ncc(CO)c(CN2CCC3(CC2)Cc2ccccc2CNC3=O)c1O	71µM*	22
COc1cccc(F)c1-c1ccc2c(n1)c(=O)ncn2Cc1ccccc1	i	8
COC[C@@H]1CN(c2cnccn2)C[C@H]1C(=O)NCCc1cccnc1	25µM*	8
SMILES	KDM5B inhibitor	IP6K1 inh
COc1ccc(-n2nc(C)c([C@@H]3C=C[C@@H](NS(=O)(=O)c4cccs4)C3)c2C)cc1	i	-14
CN(C)c1ccc(-c2nnnn2[C@H]2CO[C@H]3[C@@H]2OC[C@H]3OC(=O)Nc2cccc(C#N)c2)cc1	35µM*	25
Cc1cc(C)c(CNC(=O)c2nc(Nc3ccccc3)cc3[nH]ccc23)c(=O)[nH]1	16µM*	-18
COc1ccc(C)cc1N(C)C(=O)Cn1nc(Cc2ccncc2)c2ccccc2c1=O	i	.
O=C(NC1CC1)c1ccc2nccn2c1	.	7
COCCN(C)C[C@@H]1CN(C(=O)c2ccc(-c3ccco3)cc2)C[C@@H]1CO	32µM*	18
COc1ccc(-c2noc(CSc3nnc4ccccn34)n2)cc1	i	.
COc1ccc(-c2cc(C(=O)NCCCc3ccccc3)c3cnn(C)c3n2)cc1	.	9
CCCn1ncc(N2CCC(C(=O)N(CCCOC)Cc3ccc4c(c3)CCCN4CC)CC2)cc1=O	.	-4
COc1ccc(Nc2cnc3ccc(-c4ccccc4)nn23)cc1	i	8
O=C(c1ccc(-c2cccs2)cc1)N1CCC(C(=O)N2CCN(Cc3ccccc3)CC2)CC1	.	2
CC(=O)NC[C@@H]1C=C(C)[C@H](CC(=O)O)C[C@H]1C(C)C	i	8
CCCCn1c(N2CCN(Cc3ccccc3F)CC2)nc2c1c(=O)[nH]c(=O)n2C	i	.

Source: PubChem BioAssay
